Assay results from PubChem BioAssay AID1159580 (chemical genetic matrix, 2015).
Several values for one entry are separate records, joined by “and”; a condition that tells them apart may be missing. Equal entries are not always repeated. Hit rate of the full screen: of about 5,500 compounds, about 2,000 (36%) were called active. About 18% were inconclusive and are not listed. Rule as the data show it: active = normalized growth mostly below about 0.91 (no sharp cut-off); inconclusive = no clear call, values can overlap the other calls; inactive = mostly above about 0.92. Some of the results follow.

Assay: chemical genetic growth profiling, strain panel (AID 1159580);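 also: tested at 20 µM; growth read once vehicle control cultures reached saturation at 30 °C; 1 = growth at the plate median or of vehicle wells; lower values mean less growth of the strain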
Conditions: S. cerevisiae deletion strains, growth OD

Measured: normalized growth

CC(C)C1CCC(C(=O)N[C@@H](Cc2ccccc2)C(=O)O)CC1 (some centres not stated)
inactive: locus YAL013W, strain DEP1, stronger effect = lower value 0.994 | locus YAL021C, strain ccr4, stronger effect = lower value 0.97 | locus YAL026C, strain drs2, stronger effect = lower value 0.978 | locus YAL030W, strain snc1, stronger effect = lower value 0.975 | locus YBL061C, strain skt5, stronger effect = lower value 0.973 | locus YBR009C, strain hhf1, stronger effect = lower value 0.983 | locus YBR021W, strain FUR4, stronger effect = lower value 0.969 | locus YBR023C, strain chs3, stronger effect = lower value 0.973 | locus YBR171W, strain sec66, stronger effect = lower value 0.962 | locus YBR229C, strain ROT2, stronger effect = lower value 1.01 | locus YBR231C, strain swc5, stronger effect = lower value 0.956 | locus YBR279W, strain paf1, stronger effect = lower value 0.973 | locus YCL011C, strain gbp2, stronger effect = lower value 0.976 | locus YCL016C, strain dcc1, stronger effect = lower value 0.967 | locus YCL029C, strain bik1, stronger effect = lower value 1.02 | locus YCL061C, strain MRC1, stronger effect = lower value 0.972 | locus YCL069W, strain vba3, stronger effect = lower value 0.979 | locus YCR088W, strain abp1, stronger effect = lower value 0.971 | locus YDL005C, strain med2, stronger effect = lower value 0.974 | locus YDL035C, strain GPR1, stronger effect = lower value 0.982 | locus YDL040C, strain nat1, stronger effect = lower value 0.974 | locus YDL074C, strain BRE1, stronger effect = lower value 0.987 | locus YDL101C, strain DUN1, stronger effect = lower value 1 | locus YDL134C, strain PPH21, stronger effect = lower value 1.01 | locus YDL185W, strain tfp1, stronger effect = lower value 1.02 | locus YDL192W, strain arf1, stronger effect = lower value 1.01 | locus YDR001C, strain nth1, stronger effect = lower value 0.972 | locus YDR069C, strain doa4, stronger effect = lower value 0.986 | locus YDR101C, strain arx1, stronger effect = lower value 1.02 | locus YDR137W, strain rgp1, stronger effect = lower value 0.96 | locus YDR150W, strain NUM1, stronger effect = lower value 0.995 | locus YDR159W, strain sac3, stronger effect = lower value 0.989 | locus YDR162C, strain NBP2, stronger effect = lower value 0.987 | locus YDR195W, strain ref2 0.962 | locus YDR297W, strain sur2, stronger effect = lower value 0.976 | locus YDR318W, strain mcm21, stronger effect = lower value 1.01 | locus YDR334W, strain swr1, stronger effect = lower value 0.968 | locus YDR335W, strain msn5, stronger effect = lower value 0.974 | locus YDR388W, stronger effect = lower value 1.01 | locus YDR392W, strain spt3, stronger effect = lower value 0.985 | locus YDR502C, strain sam2, stronger effect = lower value 1.01 | locus YEL003W, strain gim4, stronger effect = lower value 0.988 | locus YEL037C, strain rad23, stronger effect = lower value 0.971 | locus YEL061C, strain CIN8 (second series), stronger effect = lower value 0.973 | locus YEL061C, strain CIN8, stronger effect = lower value 0.992 | locus YER015W, strain faa2, stronger effect = lower value 0.986 | locus YER016W, strain bim1, stronger effect = lower value 0.98 | locus YER110C, stronger effect = lower value 1.02 | locus YER111C, strain swi4, stronger effect = lower value 0.98 | locus YER155C, strain BEM2 (second series), stronger effect = lower value 0.958 | locus YER155C, strain BEM2, stronger effect = lower value 0.928 | locus YER167W, strain BCK2, stronger effect = lower value 0.994 | locus YFR010W, strain ubp6, stronger effect = lower value 0.968 | locus YGL078C, strain dbp3, stronger effect = lower value 1.01 | locus YGL086W, strain mad1, stronger effect = lower value 1.01 | locus YGL167C, strain pmr1, stronger effect = lower value 0.967 | locus YGL173C, strain kem1, stronger effect = lower value 0.97 | locus YGL227W, strain vid30, stronger effect = lower value 0.969 | locus YGL240W, strain doc1, stronger effect = lower value 0.985 | locus YGL248W, strain PDE1, stronger effect = lower value 1.01 | locus YGL253W, strain hxk2, stronger effect = lower value 0.97 | locus YGR078C, strain PAC10, stronger effect = lower value 0.984 | locus YGR135W, strain pre9, stronger effect = lower value 1.01 | locus YGR229C, strain SMI1, stronger effect = lower value 0.949 | locus YGR252W, strain gcn5, stronger effect = lower value 0.994 | locus YHR013C, strain ard1, stronger effect = lower value 0.953 | locus YHR027C, strain rpn1, stronger effect = lower value 0.993 | locus YHR030C, strain SLT2, stronger effect = lower value 1.01 and 0.98 | locus YHR079C, strain IRE1 (second series), stronger effect = lower value 1.01 | locus YHR079C, strain IRE1, stronger effect = lower value 0.986 | locus YHR094C, strain hxt1, stronger effect = lower value 1.01 | locus YHR129C, strain ARP1, stronger effect = lower value 1.01 | locus YHR142W, strain chs7, stronger effect = lower value 0.965 | locus YHR200W, strain rpn10, stronger effect = lower value 1.01 | locus YIL066C, strain RNR3, stronger effect = lower value 0.989 | locus YIL073C, strain SPO22, stronger effect = lower value 0.989 | locus YIL125W, strain kgd1, stronger effect = lower value 1.01 | locus YIR030C, strain dcg1, stronger effect = lower value 1.02 | locus YJL092W, strain hpr5, stronger effect = lower value 0.983 | locus YJL095W, strain BCK1 (second series), stronger effect = lower value 0.979 | locus YJL095W, strain BCK1, stronger effect = lower value 1 and 1.02 | locus YJL115W, strain asf1, stronger effect = lower value 0.978 | locus YJL129C, strain trk1, stronger effect = lower value 0.963 | locus YJL134W, strain LCB3, stronger effect = lower value 0.996 | locus YJL154C, strain vps35, stronger effect = lower value 0.973 | locus YJL164C, strain tpk1, stronger effect = lower value 0.992 | locus YJL166W, strain qcr8, stronger effect = lower value 0.979 | locus YJL168C, strain set2, stronger effect = lower value 1.01 | locus YJL187C, strain SWE1 (second series), stronger effect = lower value 1.01 | locus YJL187C, strain SWE1, stronger effect = lower value 0.983 | locus YJR043C, strain POL32, stronger effect = lower value 0.99 | locus YJR066W, strain TOR1, stronger effect = lower value 0.956
